Test results taken from the supplement of paper PMC11732987, “Enantioselective OTUD7B fragment discovery through chemoproteomics screening and high-throughput optimisation” (Communications Chemistry, 2025).

Key:
Experiment in all cases: log2 ratio of Biotin-Ahx-Ub-VS probe labelling (fragment/DMSO); higher = less target engagement (more negative = stronger competition), active = hit call of the paper (q ≤ 0.05, log2 ratio ≤ -1)
Conditions in all cases: compound concentration: 200 uM; treatment time: 3 h
USP42 = target: T1, USP42 (UniProt Q9H9J4)
T1 sequence (whole entry): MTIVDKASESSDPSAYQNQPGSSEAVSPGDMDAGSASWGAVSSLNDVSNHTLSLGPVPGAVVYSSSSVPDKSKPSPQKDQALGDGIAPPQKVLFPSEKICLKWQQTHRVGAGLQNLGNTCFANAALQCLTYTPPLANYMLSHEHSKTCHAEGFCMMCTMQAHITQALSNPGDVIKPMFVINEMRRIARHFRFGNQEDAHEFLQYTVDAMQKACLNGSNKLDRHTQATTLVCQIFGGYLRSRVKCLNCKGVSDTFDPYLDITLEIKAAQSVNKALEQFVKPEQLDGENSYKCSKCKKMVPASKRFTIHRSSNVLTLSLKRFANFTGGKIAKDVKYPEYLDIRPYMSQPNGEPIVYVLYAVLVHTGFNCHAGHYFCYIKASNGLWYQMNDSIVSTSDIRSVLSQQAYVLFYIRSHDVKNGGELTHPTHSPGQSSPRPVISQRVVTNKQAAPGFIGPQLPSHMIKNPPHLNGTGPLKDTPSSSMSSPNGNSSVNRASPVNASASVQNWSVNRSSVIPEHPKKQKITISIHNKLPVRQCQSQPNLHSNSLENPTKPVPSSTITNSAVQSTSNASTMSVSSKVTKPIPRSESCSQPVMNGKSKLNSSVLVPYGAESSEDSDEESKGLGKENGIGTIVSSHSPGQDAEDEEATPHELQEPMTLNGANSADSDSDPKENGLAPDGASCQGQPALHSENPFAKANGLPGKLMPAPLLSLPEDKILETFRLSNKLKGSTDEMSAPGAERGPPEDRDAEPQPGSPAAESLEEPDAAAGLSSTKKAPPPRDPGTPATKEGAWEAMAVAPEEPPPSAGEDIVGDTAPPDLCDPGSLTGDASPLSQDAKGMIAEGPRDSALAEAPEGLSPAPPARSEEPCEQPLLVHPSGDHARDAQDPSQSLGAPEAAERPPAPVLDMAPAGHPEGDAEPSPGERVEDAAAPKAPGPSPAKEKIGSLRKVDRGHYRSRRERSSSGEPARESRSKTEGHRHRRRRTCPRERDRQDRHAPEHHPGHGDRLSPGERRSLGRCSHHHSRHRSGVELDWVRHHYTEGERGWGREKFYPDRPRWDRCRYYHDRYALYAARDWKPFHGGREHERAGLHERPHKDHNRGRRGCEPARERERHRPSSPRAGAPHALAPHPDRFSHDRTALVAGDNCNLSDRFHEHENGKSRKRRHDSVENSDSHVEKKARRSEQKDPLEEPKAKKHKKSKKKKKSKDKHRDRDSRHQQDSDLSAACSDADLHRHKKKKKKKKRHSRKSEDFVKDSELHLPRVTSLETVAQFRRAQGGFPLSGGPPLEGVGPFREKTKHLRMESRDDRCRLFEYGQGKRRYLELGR
Method in brief: (§1)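 Each value is an average log2 ratio of fragment to vehicle, tested by unpaired t-test. The underlying Spectronaut label-free quantities were global-median-normalised, and only proteins with ≥2 unique peptides were included. Triplicate HEK293T lysate samples (495 µg) were exposed to fragment at 200 µM or vehicle for 3 h, then to Biotin-Ahx-Ub-VS at 0.5 µM final for 1 h, before NeutrAvidin enrichment of labelled DUBs, LysC and trypsin digestion, and diaPASEF LC-MS/MS.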

USP46 = USP46 (UniProt P62068)
Sequence of USP46 (P62068 whole entry): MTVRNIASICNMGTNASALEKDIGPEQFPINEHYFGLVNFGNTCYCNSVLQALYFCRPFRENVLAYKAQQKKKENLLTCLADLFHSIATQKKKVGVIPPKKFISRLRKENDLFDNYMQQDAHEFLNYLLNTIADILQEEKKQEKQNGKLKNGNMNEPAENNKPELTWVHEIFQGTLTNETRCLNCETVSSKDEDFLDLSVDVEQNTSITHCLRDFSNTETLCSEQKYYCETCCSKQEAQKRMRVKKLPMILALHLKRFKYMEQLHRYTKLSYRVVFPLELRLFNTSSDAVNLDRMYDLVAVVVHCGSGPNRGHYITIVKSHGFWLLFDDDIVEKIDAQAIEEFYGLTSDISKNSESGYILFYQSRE
Method in brief: as §1

USP47 = target: T2, USP47 (UniProt Q96K76)
T2 sequence (whole entry): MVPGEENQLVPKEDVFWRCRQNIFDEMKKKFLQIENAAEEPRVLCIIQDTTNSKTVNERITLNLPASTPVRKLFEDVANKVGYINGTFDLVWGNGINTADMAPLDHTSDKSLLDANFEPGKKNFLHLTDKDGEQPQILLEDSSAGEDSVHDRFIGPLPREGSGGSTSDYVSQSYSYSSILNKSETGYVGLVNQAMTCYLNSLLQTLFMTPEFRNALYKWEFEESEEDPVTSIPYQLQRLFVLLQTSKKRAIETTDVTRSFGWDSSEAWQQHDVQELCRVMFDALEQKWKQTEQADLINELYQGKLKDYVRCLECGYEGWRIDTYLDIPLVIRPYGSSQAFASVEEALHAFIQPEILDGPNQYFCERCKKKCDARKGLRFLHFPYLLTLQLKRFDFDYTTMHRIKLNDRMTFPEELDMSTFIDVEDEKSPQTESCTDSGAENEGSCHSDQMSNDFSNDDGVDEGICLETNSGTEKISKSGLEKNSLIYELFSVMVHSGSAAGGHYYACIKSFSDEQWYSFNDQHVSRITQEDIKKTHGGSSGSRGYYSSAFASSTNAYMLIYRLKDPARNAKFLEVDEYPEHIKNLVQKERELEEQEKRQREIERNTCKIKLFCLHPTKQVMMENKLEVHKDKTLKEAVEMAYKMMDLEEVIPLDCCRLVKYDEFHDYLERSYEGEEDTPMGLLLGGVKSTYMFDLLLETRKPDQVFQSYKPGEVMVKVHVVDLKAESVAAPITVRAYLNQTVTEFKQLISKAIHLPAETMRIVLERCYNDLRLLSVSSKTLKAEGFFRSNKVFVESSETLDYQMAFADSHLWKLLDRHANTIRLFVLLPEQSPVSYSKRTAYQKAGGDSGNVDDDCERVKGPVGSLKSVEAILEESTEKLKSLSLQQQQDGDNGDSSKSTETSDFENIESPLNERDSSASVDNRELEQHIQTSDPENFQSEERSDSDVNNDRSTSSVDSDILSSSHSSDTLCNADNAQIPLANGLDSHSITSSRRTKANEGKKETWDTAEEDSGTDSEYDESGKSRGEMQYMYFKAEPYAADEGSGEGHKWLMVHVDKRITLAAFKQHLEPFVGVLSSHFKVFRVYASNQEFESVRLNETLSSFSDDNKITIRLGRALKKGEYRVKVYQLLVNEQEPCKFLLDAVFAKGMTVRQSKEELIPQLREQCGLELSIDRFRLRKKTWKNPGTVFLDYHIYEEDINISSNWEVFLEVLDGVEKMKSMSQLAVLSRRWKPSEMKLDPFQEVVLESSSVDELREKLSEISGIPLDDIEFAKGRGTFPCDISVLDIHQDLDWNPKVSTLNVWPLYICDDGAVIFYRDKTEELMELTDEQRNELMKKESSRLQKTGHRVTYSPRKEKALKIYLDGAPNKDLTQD
Method in brief: as §1

USP48 = target: T3, USP48 (UniProt Q86UV5)
T3 sequence (whole entry): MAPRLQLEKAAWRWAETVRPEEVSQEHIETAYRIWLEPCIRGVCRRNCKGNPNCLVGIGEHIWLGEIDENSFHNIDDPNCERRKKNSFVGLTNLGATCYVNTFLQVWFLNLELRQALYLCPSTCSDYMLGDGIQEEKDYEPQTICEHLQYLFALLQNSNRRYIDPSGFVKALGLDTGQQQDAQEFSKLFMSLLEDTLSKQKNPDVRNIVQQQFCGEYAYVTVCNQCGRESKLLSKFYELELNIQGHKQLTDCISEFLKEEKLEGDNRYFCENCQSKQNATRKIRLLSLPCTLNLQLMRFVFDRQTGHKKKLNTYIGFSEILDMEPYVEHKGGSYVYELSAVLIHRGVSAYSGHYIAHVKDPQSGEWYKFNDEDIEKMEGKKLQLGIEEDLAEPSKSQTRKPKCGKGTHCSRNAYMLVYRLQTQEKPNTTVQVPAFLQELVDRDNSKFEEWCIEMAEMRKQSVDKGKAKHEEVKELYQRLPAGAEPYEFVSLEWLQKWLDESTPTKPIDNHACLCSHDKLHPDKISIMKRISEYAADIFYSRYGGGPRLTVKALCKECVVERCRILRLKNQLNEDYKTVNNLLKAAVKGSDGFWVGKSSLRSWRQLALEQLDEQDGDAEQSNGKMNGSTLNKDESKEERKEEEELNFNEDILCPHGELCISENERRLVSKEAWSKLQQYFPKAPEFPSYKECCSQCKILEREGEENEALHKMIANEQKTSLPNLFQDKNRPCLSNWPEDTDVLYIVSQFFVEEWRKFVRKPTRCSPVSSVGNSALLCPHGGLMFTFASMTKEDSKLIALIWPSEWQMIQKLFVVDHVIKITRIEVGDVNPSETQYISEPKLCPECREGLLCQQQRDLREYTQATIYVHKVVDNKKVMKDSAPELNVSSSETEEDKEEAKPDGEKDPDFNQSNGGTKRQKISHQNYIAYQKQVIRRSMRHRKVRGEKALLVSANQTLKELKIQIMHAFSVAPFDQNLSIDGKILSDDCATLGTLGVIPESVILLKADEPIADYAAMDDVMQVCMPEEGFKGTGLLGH
Method in brief: as §1

USP5 = target: T4, USP5 (UniProt P45974)
T4 sequence (whole entry): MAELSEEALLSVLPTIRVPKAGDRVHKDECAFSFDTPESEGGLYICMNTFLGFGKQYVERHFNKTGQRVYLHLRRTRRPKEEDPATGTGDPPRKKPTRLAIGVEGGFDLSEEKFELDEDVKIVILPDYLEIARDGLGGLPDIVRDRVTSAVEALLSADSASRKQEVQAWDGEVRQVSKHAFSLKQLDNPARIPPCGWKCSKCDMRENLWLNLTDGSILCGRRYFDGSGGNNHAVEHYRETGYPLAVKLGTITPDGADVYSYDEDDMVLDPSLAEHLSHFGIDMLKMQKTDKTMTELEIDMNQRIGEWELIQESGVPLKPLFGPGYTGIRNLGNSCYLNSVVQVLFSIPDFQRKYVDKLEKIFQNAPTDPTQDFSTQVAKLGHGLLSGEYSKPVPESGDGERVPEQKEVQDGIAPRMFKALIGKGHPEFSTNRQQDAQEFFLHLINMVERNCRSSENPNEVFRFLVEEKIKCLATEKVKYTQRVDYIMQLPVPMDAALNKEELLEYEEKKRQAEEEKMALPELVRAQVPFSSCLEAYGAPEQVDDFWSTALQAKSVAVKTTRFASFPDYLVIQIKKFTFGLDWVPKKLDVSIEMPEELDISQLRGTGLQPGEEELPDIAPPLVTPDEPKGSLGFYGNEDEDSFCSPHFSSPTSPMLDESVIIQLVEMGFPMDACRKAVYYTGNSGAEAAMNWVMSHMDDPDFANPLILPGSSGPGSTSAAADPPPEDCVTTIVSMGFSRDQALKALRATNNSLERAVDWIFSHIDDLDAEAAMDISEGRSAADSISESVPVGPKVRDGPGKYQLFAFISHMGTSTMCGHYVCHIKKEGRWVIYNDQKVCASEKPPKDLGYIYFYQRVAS
Method in brief: as §1

USP54 = USP54 (UniProt Q70EL1)
Sequence of USP54 (Q70EL1 whole entry): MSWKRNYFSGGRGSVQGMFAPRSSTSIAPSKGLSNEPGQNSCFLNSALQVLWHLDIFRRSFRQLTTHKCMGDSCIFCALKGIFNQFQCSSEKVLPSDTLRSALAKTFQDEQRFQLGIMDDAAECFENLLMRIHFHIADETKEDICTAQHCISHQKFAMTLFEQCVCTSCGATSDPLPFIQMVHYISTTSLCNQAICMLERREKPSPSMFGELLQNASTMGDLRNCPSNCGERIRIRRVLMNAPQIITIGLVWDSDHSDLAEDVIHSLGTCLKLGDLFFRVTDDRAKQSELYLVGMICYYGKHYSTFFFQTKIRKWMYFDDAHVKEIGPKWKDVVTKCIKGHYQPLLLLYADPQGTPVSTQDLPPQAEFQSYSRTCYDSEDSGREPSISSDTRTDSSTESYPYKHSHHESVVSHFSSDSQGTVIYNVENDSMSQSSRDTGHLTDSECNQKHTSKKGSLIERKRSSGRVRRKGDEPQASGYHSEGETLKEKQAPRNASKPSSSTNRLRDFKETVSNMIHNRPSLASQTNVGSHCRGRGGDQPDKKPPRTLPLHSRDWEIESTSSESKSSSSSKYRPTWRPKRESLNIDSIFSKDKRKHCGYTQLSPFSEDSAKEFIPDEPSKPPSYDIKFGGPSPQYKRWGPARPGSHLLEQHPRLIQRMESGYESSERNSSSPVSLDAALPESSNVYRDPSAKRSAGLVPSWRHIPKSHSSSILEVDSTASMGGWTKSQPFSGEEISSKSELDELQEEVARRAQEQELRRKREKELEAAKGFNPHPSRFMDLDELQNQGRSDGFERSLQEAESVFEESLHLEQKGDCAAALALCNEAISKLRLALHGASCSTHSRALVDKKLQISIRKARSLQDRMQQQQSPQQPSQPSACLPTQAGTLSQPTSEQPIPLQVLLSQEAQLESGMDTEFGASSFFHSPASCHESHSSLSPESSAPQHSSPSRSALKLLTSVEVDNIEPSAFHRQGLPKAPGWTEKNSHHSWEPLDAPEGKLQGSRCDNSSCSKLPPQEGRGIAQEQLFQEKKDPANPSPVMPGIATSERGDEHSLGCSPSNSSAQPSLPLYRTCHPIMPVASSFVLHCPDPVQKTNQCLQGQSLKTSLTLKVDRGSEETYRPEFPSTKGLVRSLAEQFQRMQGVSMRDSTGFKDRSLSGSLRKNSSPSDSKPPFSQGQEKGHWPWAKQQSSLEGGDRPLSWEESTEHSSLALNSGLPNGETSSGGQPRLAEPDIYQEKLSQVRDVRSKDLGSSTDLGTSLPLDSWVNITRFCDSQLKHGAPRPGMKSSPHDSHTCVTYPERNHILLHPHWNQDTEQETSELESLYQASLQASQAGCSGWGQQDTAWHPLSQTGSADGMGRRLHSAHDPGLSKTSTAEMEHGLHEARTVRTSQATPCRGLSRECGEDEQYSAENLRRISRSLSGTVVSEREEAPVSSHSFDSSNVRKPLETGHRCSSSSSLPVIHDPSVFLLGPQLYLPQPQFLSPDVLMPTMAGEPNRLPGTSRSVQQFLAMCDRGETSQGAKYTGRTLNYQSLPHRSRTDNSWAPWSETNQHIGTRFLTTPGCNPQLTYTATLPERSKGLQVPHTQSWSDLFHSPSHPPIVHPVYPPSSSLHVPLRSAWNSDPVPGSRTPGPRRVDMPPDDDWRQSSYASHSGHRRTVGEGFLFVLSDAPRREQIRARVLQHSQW
Method in brief: as §1

USP7 = USP7 (UniProt Q93009)
Method in brief: as §1

USP8 = target: T5, USP8 (UniProt P40818)
T5 sequence (whole entry): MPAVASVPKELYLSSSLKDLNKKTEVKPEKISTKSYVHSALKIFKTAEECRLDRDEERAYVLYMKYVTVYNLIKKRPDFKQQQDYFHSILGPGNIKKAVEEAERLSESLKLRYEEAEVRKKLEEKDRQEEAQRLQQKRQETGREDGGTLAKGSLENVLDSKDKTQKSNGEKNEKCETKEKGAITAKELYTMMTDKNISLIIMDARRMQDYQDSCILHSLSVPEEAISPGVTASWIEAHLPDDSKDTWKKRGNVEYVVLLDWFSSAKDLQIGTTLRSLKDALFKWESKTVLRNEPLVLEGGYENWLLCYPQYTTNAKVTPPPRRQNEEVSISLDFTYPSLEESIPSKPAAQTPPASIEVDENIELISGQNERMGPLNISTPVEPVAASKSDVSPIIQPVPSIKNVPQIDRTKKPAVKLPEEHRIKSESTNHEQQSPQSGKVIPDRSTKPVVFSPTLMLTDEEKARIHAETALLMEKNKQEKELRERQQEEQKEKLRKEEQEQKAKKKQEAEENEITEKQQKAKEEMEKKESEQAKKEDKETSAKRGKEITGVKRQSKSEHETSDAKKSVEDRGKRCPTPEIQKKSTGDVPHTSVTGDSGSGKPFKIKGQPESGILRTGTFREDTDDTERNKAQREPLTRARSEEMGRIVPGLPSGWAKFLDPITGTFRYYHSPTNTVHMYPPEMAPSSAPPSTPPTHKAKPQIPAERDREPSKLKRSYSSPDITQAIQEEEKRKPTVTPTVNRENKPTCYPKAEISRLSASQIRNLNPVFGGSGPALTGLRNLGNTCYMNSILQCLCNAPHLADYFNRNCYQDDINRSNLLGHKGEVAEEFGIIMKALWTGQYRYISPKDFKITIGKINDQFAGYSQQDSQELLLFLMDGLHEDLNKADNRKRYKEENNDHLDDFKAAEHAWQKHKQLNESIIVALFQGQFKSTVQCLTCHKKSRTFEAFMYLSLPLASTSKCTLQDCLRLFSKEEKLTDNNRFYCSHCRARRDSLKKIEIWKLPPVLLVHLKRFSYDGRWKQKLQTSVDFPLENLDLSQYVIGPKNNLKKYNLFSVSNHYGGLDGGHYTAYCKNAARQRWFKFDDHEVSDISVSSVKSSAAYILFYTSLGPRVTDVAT
Method in brief: as §1

USP9X = USP9X (UniProt Q93008)
Sequence of USP9X (Q93008 whole entry): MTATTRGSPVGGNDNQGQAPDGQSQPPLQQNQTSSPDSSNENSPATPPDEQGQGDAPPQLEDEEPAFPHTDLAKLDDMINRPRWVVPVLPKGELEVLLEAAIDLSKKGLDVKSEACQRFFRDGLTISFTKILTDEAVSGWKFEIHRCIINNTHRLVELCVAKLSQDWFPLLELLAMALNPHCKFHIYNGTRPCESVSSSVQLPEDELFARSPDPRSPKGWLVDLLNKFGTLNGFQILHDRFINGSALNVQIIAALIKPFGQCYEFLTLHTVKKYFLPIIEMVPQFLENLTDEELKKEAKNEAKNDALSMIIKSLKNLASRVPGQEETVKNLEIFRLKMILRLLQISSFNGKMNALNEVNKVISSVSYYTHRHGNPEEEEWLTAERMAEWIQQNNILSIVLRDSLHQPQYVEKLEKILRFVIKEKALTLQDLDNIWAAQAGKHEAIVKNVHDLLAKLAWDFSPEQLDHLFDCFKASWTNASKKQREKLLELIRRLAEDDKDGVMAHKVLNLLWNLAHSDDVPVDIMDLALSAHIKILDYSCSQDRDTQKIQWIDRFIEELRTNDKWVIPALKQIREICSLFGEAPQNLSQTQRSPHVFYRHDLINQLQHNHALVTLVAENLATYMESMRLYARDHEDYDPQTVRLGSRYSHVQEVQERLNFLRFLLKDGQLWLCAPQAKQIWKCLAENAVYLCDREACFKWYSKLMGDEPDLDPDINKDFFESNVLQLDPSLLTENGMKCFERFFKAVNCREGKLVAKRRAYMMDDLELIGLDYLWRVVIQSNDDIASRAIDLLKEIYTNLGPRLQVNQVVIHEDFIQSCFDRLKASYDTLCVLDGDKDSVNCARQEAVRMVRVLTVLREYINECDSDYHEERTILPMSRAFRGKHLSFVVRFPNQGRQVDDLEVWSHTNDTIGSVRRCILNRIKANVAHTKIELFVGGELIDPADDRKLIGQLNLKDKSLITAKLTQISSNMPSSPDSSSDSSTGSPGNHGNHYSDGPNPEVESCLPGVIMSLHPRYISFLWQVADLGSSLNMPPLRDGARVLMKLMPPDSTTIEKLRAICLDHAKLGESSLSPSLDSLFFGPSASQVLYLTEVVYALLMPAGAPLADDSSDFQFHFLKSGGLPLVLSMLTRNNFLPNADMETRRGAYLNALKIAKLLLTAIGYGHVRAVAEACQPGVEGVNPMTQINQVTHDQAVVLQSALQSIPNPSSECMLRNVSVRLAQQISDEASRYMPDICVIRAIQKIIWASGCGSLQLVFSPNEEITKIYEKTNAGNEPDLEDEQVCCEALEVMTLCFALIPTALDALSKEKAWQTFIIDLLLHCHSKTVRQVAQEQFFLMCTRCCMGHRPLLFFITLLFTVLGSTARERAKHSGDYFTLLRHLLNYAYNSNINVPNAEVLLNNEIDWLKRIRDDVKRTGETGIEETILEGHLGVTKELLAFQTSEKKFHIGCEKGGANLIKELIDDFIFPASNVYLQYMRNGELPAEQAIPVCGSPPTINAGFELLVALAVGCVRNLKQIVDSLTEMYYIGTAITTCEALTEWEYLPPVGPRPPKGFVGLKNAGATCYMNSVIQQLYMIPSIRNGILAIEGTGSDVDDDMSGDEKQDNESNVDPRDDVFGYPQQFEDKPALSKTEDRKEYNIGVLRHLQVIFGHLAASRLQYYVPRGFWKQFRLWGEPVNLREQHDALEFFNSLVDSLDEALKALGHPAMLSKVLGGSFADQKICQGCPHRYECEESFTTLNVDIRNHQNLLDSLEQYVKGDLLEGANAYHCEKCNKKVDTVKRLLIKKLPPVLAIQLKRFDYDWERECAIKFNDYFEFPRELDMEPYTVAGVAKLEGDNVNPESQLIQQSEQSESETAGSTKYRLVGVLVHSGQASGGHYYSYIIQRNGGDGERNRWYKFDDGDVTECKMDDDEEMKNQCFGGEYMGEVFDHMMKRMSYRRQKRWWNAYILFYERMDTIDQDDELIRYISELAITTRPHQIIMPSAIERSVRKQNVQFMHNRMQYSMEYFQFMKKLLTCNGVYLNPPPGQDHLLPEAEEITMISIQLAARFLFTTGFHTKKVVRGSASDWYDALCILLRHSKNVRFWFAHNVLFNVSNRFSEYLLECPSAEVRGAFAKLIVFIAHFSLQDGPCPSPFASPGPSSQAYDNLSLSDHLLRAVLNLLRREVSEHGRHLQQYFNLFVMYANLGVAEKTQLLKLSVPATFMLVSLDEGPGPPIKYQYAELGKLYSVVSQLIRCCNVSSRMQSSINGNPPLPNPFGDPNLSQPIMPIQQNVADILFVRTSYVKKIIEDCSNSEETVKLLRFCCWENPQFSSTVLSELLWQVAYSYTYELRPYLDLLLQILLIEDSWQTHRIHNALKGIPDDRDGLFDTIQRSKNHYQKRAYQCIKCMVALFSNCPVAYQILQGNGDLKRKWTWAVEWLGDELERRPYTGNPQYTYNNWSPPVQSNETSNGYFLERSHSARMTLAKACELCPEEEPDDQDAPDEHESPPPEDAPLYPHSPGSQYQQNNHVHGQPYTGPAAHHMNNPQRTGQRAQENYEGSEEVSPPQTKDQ
Method in brief: as §1

UniProt O00487 = target: UniProt O00487
Sequence of UniProt O00487 (O00487 whole entry): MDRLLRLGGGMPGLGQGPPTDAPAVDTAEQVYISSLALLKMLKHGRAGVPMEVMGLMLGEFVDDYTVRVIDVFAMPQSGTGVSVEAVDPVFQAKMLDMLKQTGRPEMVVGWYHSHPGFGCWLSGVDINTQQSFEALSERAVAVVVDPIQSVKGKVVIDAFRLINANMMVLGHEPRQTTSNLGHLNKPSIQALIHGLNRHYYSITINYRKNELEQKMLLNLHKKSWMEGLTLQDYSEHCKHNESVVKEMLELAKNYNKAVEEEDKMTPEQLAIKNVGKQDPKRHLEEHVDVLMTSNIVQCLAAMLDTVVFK
Method in brief: as §1

Measured: log2 ratio of Biotin-Ahx-Ub-VS probe labelling

CC(NC(=O)CCl)c1cccc2ccccc12 (stereo not given)
inactive: USP42 -0.241 | USP46 0.159 | USP47 -0.308 | USP48 -0.368 | USP5 0.225 | USP54 0.115 | USP7 -0.339 | USP8 -0.651 | USP9X -0.285 | UniProt O00487 -0.0949
